{"source": "PubChem BioAssay", "key": {"[1]": {"test": "RMG-1 ovarian cancer cell viability loss – cherry-pick, dose response (AID 687029);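 note: cells exposed to compound for 96 hours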"}, "[2]": {"test": "general cell-killing toxicity readout – plate reader, dry powder samples, cytotoxicity control for PAX8 inhibitor project, dose response (AID 743021; call rule not given here)"}}, "note": "Results with a measured potency or affinity are listed apart. Records with an inconclusive call do not appear. Calls of active or inactive are those of the source.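 Rule for the calls, unless noted: active = signal drop whose fitted half-maximal concentration is at most twice the top valid dose, in every test run; inconclusive = mixed calls across runs, poor fit, or flat 30 to 70% inhibition; inactive = wrong direction, flat within 30%, or potency beyond limit.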", "data": [{"smiles": "Cc1cc(O)c(C(C)C)cc1C1(c2cc(C(C)C)c(O)cc2C)OC(=O)c2ccccc21", "values": [{"measurement": "outcome", "setting": "[1]", "value": "inactive"}, {"measurement": "outcome", "setting": "[2]", "value": "inactive"}]}, {"smiles": "COc1cccc(/C=N/Nc2ccc([N+](=O)[O-])cn2)c1O", "values": [{"measurement": "outcome", "setting": "[1]", "value": "inactive"}, {"measurement": "outcome", "setting": "[2]", "value": "inactive"}]}, {"smiles": "O=C(COC(=O)/C(=C/c1cccs1)c1cccs1)NC(c1ccccc1)c1ccccc1", "values": [{"measurement": "outcome", "setting": "[1]", "value": "inactive"}, {"measurement": "outcome", "setting": "[2]", "value": "inactive"}]}]}
